Laboratory results from PubChem BioAssay.
The source made the active and inactive calls.

Legend:
[1] = biological target: Albumin (Bos taurus) (UniProt P02769); experiment: compounds binding labelled BSA control protein – biochemical, small-molecule microarray, Alexa647 label, 635/667 nm fluorescence, artefact control for SMM control protein annotation, profiling panel (AID 1118); details: BSA-A647 binding, fluorescence 635 nm, higher = more signal;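 further: score merges 667 nm emission intensity and signal-to-noise per printed compound spot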
[2] = probe aXIP binding to arrayed compounds – biochemical, NeuroSMM set, 635/667 nm fluorescence, primary screen (AID 1119); details: small-molecule microarray, higher = more signal, called active from +8 up or from −8 down;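 further: probe is the protein aXip251-270 applied at 1 µg/mL to compound-printed slides; binding of probe to printed compounds measured as 667 nm fluorescence plus signal to noise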
[3] = probe aNOTCH3 binding on compound microarray – biochemical, small-molecule microarray, 635/667 nm fluorescence, primary screen (AID 1120); details: higher = more signal;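 further: probe is a biotin-tagged antibody raised against NOTCH3 rather than NOTCH3 protein; score merges spot fluorescence near 667 nm with spot signal to noise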
[4] = probe aNOTCH2 binding on compound microarray – biochemical, small-molecule microarray, 635/667 nm fluorescence, primary screen (AID 1121); details: higher = more signal;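 further: score merges feature fluorescence read at 667 nm with its signal to noise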
[5] = biological target: Carbonic anhydrase 2 (Homo sapiens) (UniProt P00918); experiment: compounds binding carbonic anhydrase 2 – biochemical, small-molecule microarray, Alexa647-labelled CAII, profiling panel (AID 1122); details: CAII-A647 binding fluorescence, higher = more signal
[6] = COS7 lysate on small-molecule microarray, probe aHis, 635 nm (AID 1123); details: COS7 cell lysate, fluorescence, higher = more signal;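 further: z-score combines 667nm fluorescence intensity with signal-to-noise per printed compound spot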
[7] = probe aLAP1 signal on lysate-treated microarray – cell lysate, small-molecule microarray, COS7 lysate, primary screen (AID 1124); details: probe aLAP1, fluorescence, higher = more signal;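 further: lysate comes from COS7 cells expressing LAP1 and is applied at 0.3 µg/mL; score merges spot fluorescence near 667 nm with signal-to-noise over triplicate slides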
[8] = system: Sam68 (KHDRBS1); experiment: compounds binding KHDRBS1 protein – biochemical, small-molecule microarray, 635 nm fluorescence, primary screen (AID 1125); details: higher = more signal;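 further: score merges 667 nm channel intensity with signal to noise over triplicate slides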
[9] = system: Chordin-like protein 2 (CHRDL2); experiment: compounds binding chordin-like 2 – biochemical, small-molecule microarray, 635 nm fluorescence, primary screen (AID 1126); details: fluorescence 635 nm, higher = more signal;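 further: printed compound slides probed with Chrdl2 protein at 4 µg/mL for 1 h at 4 C; score merges 667 nm emission intensity with signal to noise over three replicate slides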
[10] = biological target: Concanavalin-A (Canavalia ensiformis) (UniProt P02866); experiment: compounds binding concanavalin A lectin – biochemical, small-molecule microarray, Alexa647 label, 635 nm, artefact control for SMM control protein annotation, primary screen (AID 1127); details: ConA-A647 binding fluorescence, higher = more signal;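 further: z combines 667 nm emission intensity with signal-to-noise across three replicate slides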
Sequence of Concanavalin-A (Canavalia ensiformis) (P02866 whole entry, looked up): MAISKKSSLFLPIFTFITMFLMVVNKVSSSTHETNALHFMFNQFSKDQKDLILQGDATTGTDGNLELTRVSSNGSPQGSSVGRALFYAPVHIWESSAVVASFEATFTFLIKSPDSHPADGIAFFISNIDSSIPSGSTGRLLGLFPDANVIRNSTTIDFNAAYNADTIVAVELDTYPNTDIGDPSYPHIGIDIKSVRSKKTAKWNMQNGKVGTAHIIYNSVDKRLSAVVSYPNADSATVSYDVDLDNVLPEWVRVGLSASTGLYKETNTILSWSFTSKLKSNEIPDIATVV

Sequence of Albumin (Bos taurus) (P02769 whole entry, looked up): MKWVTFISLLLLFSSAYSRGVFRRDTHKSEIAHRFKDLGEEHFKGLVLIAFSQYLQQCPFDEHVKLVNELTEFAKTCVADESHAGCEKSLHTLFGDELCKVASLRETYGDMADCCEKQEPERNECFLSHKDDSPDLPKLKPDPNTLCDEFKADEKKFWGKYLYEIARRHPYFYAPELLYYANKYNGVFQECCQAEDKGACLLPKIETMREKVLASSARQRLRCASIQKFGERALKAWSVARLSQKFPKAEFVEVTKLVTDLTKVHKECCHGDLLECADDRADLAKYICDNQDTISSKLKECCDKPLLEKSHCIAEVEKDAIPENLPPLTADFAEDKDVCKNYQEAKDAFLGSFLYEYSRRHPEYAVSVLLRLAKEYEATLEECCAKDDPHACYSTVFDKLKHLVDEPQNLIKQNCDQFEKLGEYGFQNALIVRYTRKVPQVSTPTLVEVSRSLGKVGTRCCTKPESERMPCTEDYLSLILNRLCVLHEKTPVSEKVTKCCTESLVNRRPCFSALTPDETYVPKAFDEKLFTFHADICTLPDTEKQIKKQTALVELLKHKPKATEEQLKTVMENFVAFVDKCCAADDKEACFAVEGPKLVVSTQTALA

SMILES	composite z-score [1]	composite Z-score [2]	composite z-score [3]	composite z-score [4]	composite z-score [5]	composite z-score [6]	composite z-score [7]	composite z-score [8]	composite z-score [9]	composite z-score [10]
C=CCN1C(=O)[C@@]2(O[C@@H](CCO)[C@H]([Si](C)(C)c3ccc(OC)cc3)[C@H]2C)c2cc(NC(=O)[C@H](C)O)ccc21	0.489	0.0001 (inactive)	-0.0343	-0.126	0.63	1.68	0.231	1.31	-0.0585	0.584
[N-]=[N+]=NCc1ccccc1[C@H]1OC(c2ccc(OCCCO)cc2)=N[C@@]1(Cc1ccccc1N=[N+]=[N-])C(=O)NCCN1CCOCC1	0.701	-0.514 (inactive)	0.416	0.105	0.751	2.32	-0.0777	1.29	0.263	1.14
COc1ccc(CCNC(=O)[C@@H]2c3ccccc3C(=O)N(Cc3ccccc3)[C@H]2c2ccc(CO)cc2)cc1	0.286	-0.149 (inactive)	-0.199	-0.0562	0.735	1.64	1.36	1.34	0.156	0.526
CN(C)C(=O)[C@@]1(CCC(=O)OC(C)(C)C)COC(c2ccc(OCCCO)cc2)=N1	0.655	0.142 (inactive)	-0.119	-0.0508	0.841	3.29	0.723	0.502	-1.46	0.673
Cc1ccc(S[C@]2(C(=O)NCc3ccccc3)CC(=O)N(C3Cc4ccccc4C3)[C@@H]2c2ccc(CO)cc2I)cc1	0.254	3.63 (inactive)	-0.187	-0.0716	0.341	0.401	0.458	0.269	-0.224	-0.462
CO[C@H]1O[C@H](CO)[C@@H](OC(=O)Nc2ccc(C(F)(F)F)cc2)[C@H](OC(=O)Nc2ccccc2)[C@H]1OC(=O)Nc1ccccc1	0.868	-0.465 (inactive)	0.248	0.0083	0.565	2.68	0.494	1.3	-0.42	1.21
Cc1ccc(S[C@]2(C(=O)NCC(C)C)CC(=O)N(C3CCCCC3)[C@@H]2c2ccc(CO)cc2I)cc1	0.812	0.209 (inactive)	-0.246	-0.0862	0.637	1.51	0.738	1.28	-0.0402	0.88
CN1C(=O)C2C=CC(C(O)c3ccc(F)cc3)N(N3CCCCC3)C2C1=O (stereo not given)	0.853	-0.908 (inactive)	0.29	0.155	0.714	1.5	0.804	1.32	-1.42	1.08
COc1ccc(C#Cc2ccc3c(c2)[C@]2(C(=O)N3)[C@H](C(=O)O)[C@H]3C(=O)O[C@H](c4ccccc4)[C@H](c4ccccc4)N3[C@@H]2c2ccc(OCCO)cc2)cc1	0.92	0.655 (inactive)	0.364	0.0572	0.421	1.84	0.714	1.29	0.245	1.13
COc1cccc(C[C@H]2C[C@@H](CO[Si](C(C)C)(C(C)C)C(C)C)N3C(=O)[C@]4(C(C)=O)O[C@]23[C@H]2C(=O)N(C)C(=O)[C@H]24)c1	0.614	-0.12 (inactive)	-0.0647	-0.148	-0.0064	0.0217	-0.274	1.14	0.403	0.98
C=CCNC(=O)[C@H]1[C@@H]2C(=O)O[C@@H](c3ccccc3)[C@@H](c3ccccc3)N2[C@@H](c2ccc(O)cc2)[C@]12C(=O)N(C(=O)OCCOC)c1ccc(C#CC3(O)CCCCCC3)cc12	0.624	0.282 (inactive)	0.207	-0.0519	0.39	1.08	-0.0714	1.23	-0.233	0.915
COC(=O)[C@@]1(Cc2ccc(OC)cc2)[C@H]2c3cc(C(=O)N4CCCC4)n(Cc4ccc(C)o4)c3C[C@H]2CN1C(=O)c1ccccc1	0.963	-0.282 (inactive)	0.74	0.0489	0.614	1.23	0.0793	0.762	-0.425	0.88
O=C1O[C@H](c2ccccc2)[C@H](c2ccccc2)N2[C@H]1[C@@H](C(=O)N1CCCCCCC1)[C@]1(C(=O)Nc3ccc(C#CCCO)cc31)[C@H]2c1ccc(OCCO)cc1	0.853	10.2 (active)	2.34	1.12	1.11	5.12	1.12	1.37	1.62	1.19
CCCC=C(CCC)[C@@H](NS(=O)(=O)CC)c1ccccc1	0.929	-0.112 (inactive)	0.096	-0.0194	0.532	1.68	0.177	1.29	-0.462	1.04
COCCOC(=O)N1C(=O)[C@@]2(c3cc(C#CCNC(N)=O)ccc31)[C@H](C(N)=O)[C@H]1C(=O)O[C@H](c3ccccc3)[C@H](c3ccccc3)N1[C@@H]2c1ccc(OCCO)cc1	-0.217	0.462 (inactive)	0.276	-0.0979	0.52	0.475	0.53	0.815	1.03	1.09
CCOC(=O)C1=CC[C@@H](c2cccc(Br)c2)N(S(=O)(=O)c2ccc(C)cc2)[C@H]1c1ccc([N+](=O)[O-])cc1	0.861	0.338 (inactive)	0.0116	-0.0856	0.586	2.45	0.885	1.08	0.625	1
O=C1NC(=O)C2C1C=CC(C(O)CCc1ccccc1)N2Nc1ccccn1 (stereo not given)	0.558	1.62 (inactive)	-0.145	-0.0116	0.894	1.02	1.59	0.438	0.0374	0.891

SMILES	composite z-score [1]	composite Z-score [2]	composite z-score [3]	composite z-score [4]	composite z-score [5]	composite z-score [6]	composite z-score [7]	composite z-score [8]	composite z-score [9]	composite z-score [10]
O=C(O)[C@]1(CCS(=O)(=O)c2ccccc2)N=C(c2ccc(OCCCO)cc2)O[C@@H]1c1ccccc1	0.815	0.207 (inactive)	0.196	0.197	0.858	2.59	0.341	0.541	-0.0616	-0.251
C=CC[C@]1(C(=O)N(C)C)N=C(c2ccc(OCCCO)cc2)O[C@H]1c1ccccc1	0.641	-0.001 (inactive)	0.297	-0.124	0.687	2.93	0.795	1.26	-0.336	0.999
COc1ccccc1CN1C(=O)c2ccccc2[C@](Cc2ccccc2I)(C(=O)NCCN2CCOCC2)[C@@H]1c1ccc(CO)cc1	0.655	-0.0337 (inactive)	0.0629	-0.0288	0.646	1.71	1.01	1.29	0.617	1.1
O=C1C2C=CC(C(O)c3ccc(Br)cc3)N(Nc3ccccc3)C2C(=O)N1c1ccccc1 (stereo not given)	0.875	-0.0127 (inactive)	0.328	0.166	0.652	1.76	0.189	0.668	0.527	0.722
CN(C)C(=O)[C@@]1(CCS(=O)(=O)c2ccccc2)N=C(c2ccc(OCCCO)cc2)O[C@H]1c1ccccc1CN=[N+]=[N-]	0.9	0.24 (inactive)	0.167	-0.0478	0.553	2.45	0.527	1.3	0.205	1.08
COC(=O)[C@]1(Cc2ccccc2CN=[N+]=[N-])N=C(c2ccc(OCCCO)cc2)O[C@@H]1c1ccccc1	-0.312	0.667 (inactive)	-0.122	-0.0194	0.563	0.243	-0.779	-0.776	-0.928	0.694
CCN(CC)c1ccc(N2CC=CC34O[C@@H]5/C=C\CCCOC(=O)C5[C@H]3C(=O)N(CCCCCO)[C@@H]4C2=O)cc1 (stereo not given in full)	0.567	0.226 (inactive)	-0.402	-0.198	0.342	-0.343	0.0397	-1.83	-1.2	-0.518
O=C1NC(=O)C2C1C=CC(C(O)c1ccc(-c3ccccc3)s1)N2Nc1ccccn1 (stereo not given)	0.781	-1.39 (inactive)	-0.115	0.11	0.91	0.978	1.22	0.105	0.398	0.83
O=[N+]([O-])c1ccc(C[n+]2ccc(-c3ccc(CO)cc3)cc2)o1	0.904	0.289 (inactive)	-0.0043	-0.0485	0.885	1.13	1.2	0.649	0.768	0.648
COCCCNC(=O)[C@@]1(C)c2ccccc2C(=O)N(c2ccc(C)cn2)[C@H]1c1ccc(CO)cc1	0.537	-0.333 (inactive)	-0.463	-0.135	0.789	-0.317	0.406	-0.225	-0.889	-0.731
COCC(=C=CC[C@@H](O)c1ccccc1OCCO)C[C@@H](O)c1ccccn1	-0.203	-0.422 (inactive)	-0.0043	-0.117	0.777	1.28	0.583	0.86	-0.0696	0.742
C=CC[C@]1(C(=O)NCC(O)CO)N=C(c2ccc(OCCCO)cc2)O[C@H]1c1ccccc1N=[N+]=[N-] (stereo not given in full)	0.933	0.171 (inactive)	0.0876	0.132	0.766	2.78	1.41	0.645	-0.451	-0.0308
Cc1ccccc1C(O)C1C=CC2C(=O)N(C)C(=O)C2N1Nc1ccc([N+](=O)[O-])cc1[N+](=O)[O-] (stereo not given)	0.953	0.451 (inactive)	0.338	-0.108	0.671	2.47	0.288	1.29	-0.723	1.16
CCOc1cc(C(O)C2C=CC3C(=O)NC(=O)C3N2Nc2ccccn2)ccc1O (stereo not given)	0.409	0.057 (inactive)	-0.0663	0.0065	0.121	-0.086	0.241	-0.352	0.143	0.0306
C=CCNC(=O)[C@H]1[C@@H]2C(=O)O[C@@H](c3ccccc3)[C@@H](c3ccccc3)N2[C@@H](c2ccc(OCCO)cc2)[C@]12C(=O)N(C(=O)OCCOC)c1ccc(C#CC3=CCCCC3)cc12	0.401	0.495 (inactive)	0.0813	-0.109	0.643	1.34	0.737	1.31	0.399	1.12
O=C1O[C@H](c2ccccc2)[C@H](c2ccccc2)N2[C@H]1[C@@H](C(=O)N1CCN(c3ncccn3)CC1)[C@]1(C(=O)Nc3ccc(C#CCCO)cc31)[C@H]2c1ccc(OCCO)cc1	0.612	1.38 (inactive)	0.255	-0.0633	0.296	1.96	0.924	1.3	0.944	1.11
